# Assay results: PubChem BioAssay AID463212 (Sanford-Burnham Center for Chemical Genomics, 2010)
# About 4,400 (1.3%) of roughly 330,000 compounds were called active. The entries come from a sample that favours actives as a whole. A number with no mark means an inactive call.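 The calls were made as follows: active = growth inhibition of the mutant yeast at or above 50%; inactive = the rest.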
# Experiment: growth inhibition of tim23-1 ts yeast – luminescence, uHTS, primary screen (AID 463212);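 also: temperature-sensitive mutant grown at 25 °C; plate controls were DMSO-treated mutant yeast for no effect and medium wells lacking yeast for full effect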
# Conditions: S. cerevisiae tim23-1 growth, BacTiter-Glo luminescence, 24 h; at 20 µM; stronger effect = higher value
row,SMILES,inhibition
1,COC(=O)CSC1=C(C#N)C(c2ccccc2OC)C(C(=O)OC)C(=O)N1 (stereo unspecified),12.9%
2,O=S(=O)(c1cccc2nonc12)N1CCN(c2cccc(Cl)c2)CC1,22.8%
3,COc1ccc(C(=O)CCC(=O)Nc2ccc(Cl)cc2)cc1,12.1%
4,Cc1cc(C)cc(NC(=O)C2CCCN2S(=O)(=O)c2cccc3cccnc23)c1 (stereo unspecified),47.9%
5,O=S(=O)(Nc1nccs1)c1ccc2c(c1)OCCO2,12.7%
6,O=C(CN1C(=O)C2C3C=CC(C3)C2C1=O)NCC1COc2ccccc2O1 (stereo unspecified),18.2%
7,COc1ccc2c(c1)C(NS(=O)(=O)OCC(Cl)(Cl)Cl)CCC2 (stereo unspecified),55.4% (active)
8,Oc1ccc(/C=N/Nc2ccc(C(F)(F)F)cn2)cc1O,16.3%
9,Cc1cccc(NC(=O)Cn2cc(C(=O)c3ccco3)c3ccccc32)c1,7.71%
10,O=C(N/N=C/c1cc2c(cc1Br)OCO2)C1COc2ccccc2O1 (stereo unspecified),22.2%
11,O=C(CN1CCC(NC(=O)C2CC2)CC1)Nc1ccccc1[N+](=O)[O-],8.81%
12,Cc1ccc(C(=O)O/N=C(\N)c2ccccn2)cc1Cl,6.93%
13,Nc1nonc1-n1nnc(C(=O)N/N=C/c2c[nH]c3ccccc23)c1-c1ccccc1,14.8%
14,COC(=O)c1c(NC(=O)COc2ccc(Cl)cc2Cl)sc2c1CC(C)(C)NC2(C)C,60.1% (active)
15,CCOc1ccc(C(=O)Nc2cccc(SC)c2)cc1,10.1%
16,CN(C)/N=C/c1cn(-c2ccccc2)nc1-c1cccnc1,50.3% (active)
17,COc1ccc(OC)c(S(=O)(=O)n2c([N+](=O)[O-])cnc2C)c1,12.9%
18,COc1ccc(-n2cnc3cc(C(=O)NC4CCCC4)ccc32)cc1,17.7%
19,O=C(O)C1CCCN(CCC=C(c2ccccc2)c2ccccc2)C1 (stereo unspecified),4.65%
20,O=C(NCc1ccc2c(c1)OCO2)c1c(O)nc2sccn2c1=O,68.2% (active)
21,Cc1ccc(C)c(OCc2cc(C(=O)N3CCN(c4cnccn4)CC3)no2)c1,23.9%

row,SMILES,inhibition
1,O=C(COc1ccc(F)cc1Br)NCC1COc2ccccc2O1 (stereo unspecified),25%
2,COc1cccc(CNC(C)C(=O)Nc2ccc(S(=O)(=O)N3CCCC3)cc2)c1 (stereo unspecified),19.6%
3,COc1ccc(N(CC(=O)Nc2ccc(C)cc2C)S(=O)(=O)c2ccccc2[N+](=O)[O-])c(OC)c1,19.7%
4,Cn1nc(C(F)(F)F)c(-c2ccc(F)cc2)c1NC(=O)CSCC(=O)O,-1.38%
5,COc1ccc(/C(N)=N/OC(=O)Cc2ccccc2)cc1,21.8%
6,CN(C)S(=O)(=O)N1CCN(c2ccc([N+](=O)[O-])cc2)CC1,9.07%
7,Cc1cccc(N(C)C(=O)c2cc3c(=O)[nH]c4ccc(C)cc4c3s2)c1,6.52%
8,O=C(N[C@H]1C/C=C\C(c2ccc(F)cc2)N(Cc2ccccc2)C(=O)C1)OCC1c2ccccc2-c2ccccc21 (stereo partly specified),38.6%
9,NC(=O)c1ccsc1NC(=O)c1ccco1,6.25%
10,C[C@H](NC(=O)C1CC(=O)N(c2ccc3c(c2)OCO3)C1)C(=O)NCc1ccco1 (stereo partly specified),13.9%
11,O=C(Nc1ccccc1)/C(=C\c1ccco1)NC(=O)c1ccco1,17%
12,CCCc1[nH]nc2c1C(c1ccc(OC(=O)c3ccco3)cc1)C(C#N)=C(N)O2 (stereo unspecified),-11.4%
13,Cc1cc(C)nc(SCC(=O)N(C)C)n1,3.33%
14,O=C(Nc1nn(Cc2ccccc2F)cc1Br)c1cccs1,17.3%
15,COc1ccc2nc(NC(=O)NC3CCCCC3)sc2c1,58.4% (active)
16,CC(C)(C)c1ccc(C(=O)N2CCN(CCNC(=O)C(=O)Nc3ccc(F)cc3)CC2)cc1,16.2%
17,Cc1cccc(-n2ncc(Cl)c(Cl)c2=O)c1,13.8%
18,O=C(c1cnn2ccccc12)N1CCc2ccccc21,5.86%
19,O=C(NOCc1ccccc1)c1cccc([N+](=O)[O-])c1,40.8%
20,COc1ccc(-c2nc3cnccn3c2NC2CCCCC2)cc1-c1cccc(Cl)c1,21.6%
21,CC(=NCc1ccco1)c1c(C(F)(F)F)[nH]n(-c2nc3ccccc3s2)c1=O,22.4%

row,SMILES,inhibition
1,CCc1ccccc1NC1c2ccccc2C(=O)N1c1cccnc1 (stereo unspecified),-9.01%
2,Cc1[nH]n(C)c(=O)c1N=Nc1ccc(S(C)(=O)=O)cc1,11.7%
3,CN1C(=O)/C(=N/OC(=O)c2ccccc2Br)c2ccccc21,56.2% (active)
4,O=C(NCc1nnc(SCC(=O)N2CCCc3ccccc32)o1)c1ccccc1F,19.1%
5,CC1CCCCC1NC(=O)CCS(=O)(=O)c1cccc2nonc12 (stereo unspecified),4.3%
6,CCOc1ccc(C(c2c(C)[nH][nH]c2=O)c2c(C)[nH][nH]c2=O)cc1OCC,54.5% (active)
7,O=S(=O)(c1ccc(SCc2ccc(Br)cc2)nc1)N1CCOCC1,6.55%
8,COc1ccc(CC2c3cc(OC)c(OC)cc3CC[N+]2(C)CCC(=O)OCCCCCOC(=O)CC[N+]2(C)CCc3cc(OC)c(OC)cc3C2Cc2ccc(OC)c(OC)c2)cc1OC (stereo unspecified),3.67%
9,Cc1ccc2nc(Nc3ccccc3)cc(C)c2c1,57.6% (active)
10,CCOc1cccc(NC(=O)Cn2nc(-c3ccc4c(c3)OCCO4)ccc2=O)c1,-11.4%
11,O=C1NC[C@@H](Cc2ccc(O)cc2)N(CCc2cccc(F)c2)C1=O,11.4%
12,O=C(/C=C/Sc1ncn[nH]1)c1ccc(Cl)cc1,74.3% (active)
13,Cc1ccc(-c2nn(C(C)(C)C)c3ncnc(N)c23)cc1,57.5% (active)
14,COc1cc(NC(=O)c2ccc3c(c2)OCO3)ccc1NC(=O)c1cccs1,-5.22%
15,CSC(=S)N/N=C/c1c[nH]c2ccccc12,63.2% (active)
16,CCCNC(=O)Nc1ccccc1C(=O)Nc1ccc(OC)cc1,11%
17,COc1ccc(C(=O)NCC(=O)N/N=C/c2ccc([N+](=O)[O-])o2)cc1OC,87.3% (active)
18,S=C(Nc1ccc(Br)cc1Cl)N1CCC2(CC1)OCCO2,20.7%
19,COc1cc(OC)c(NS(=O)(=O)c2cn(C)cn2)cc1Cl,-16.4%
